Data as given in article PMC5540273 (PLoS ONE, 2017).

Assays:
Details in all cases: concentration: 1 μM, replicates: in singlicate; n = 1
[1] = test system: EPHA7
[2] = test system: EPHA8
[3] = test system: EPHB1
[4] = test system: EPHB2
[5] = test system: EPHB3
[6] = test system: EPHB4
[7] = test system: EPHB6
[8] = test system: ERBB2
[9] = test system: ERBB3
[10] = test system: ERBB4
[11] = test system: T1, ERK1
T1 construct: gene MAPK3

[12] = test system: T2, ERK2
T2 construct: gene MAPK1

[13] = test system: T3, ERK3
T3 construct: gene MAPK6

[14] = test system: T4, ERK4
T4 construct: gene MAPK4

[15] = test system: T5, ERK5
T5 construct: gene MAPK7

[16] = test system: T6, ERK8
T6 construct: gene MAPK15

[17] = test system: ERN1
[18] = test system: T7, FAK
T7 construct: gene PTK2

[19] = test system: FER
[20] = test system: FES
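Also: KINOMEscan kinase panel screen.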

SMILES	%Inh [1]	%Inh [2]	%Inh [3]	%Inh [4]	%Inh [5]	%Inh [6]	%Inh [7]	%Inh [8]	%Inh [9]	%Inh [10]	%Inh [11]	%Inh [12]	%Inh [13]	%Inh [14]	%Inh [15]	%Inh [16]	%Inh [17]	%Inh [18]	%Inh [19]	%Inh [20]
Oc1cc(Nc2ccnc3cc(I)ccc23)ccc1F [GW552771]	0%	49%	39%	14%	4%	45%	24%	22%	0%	36%	0%	0%	0%	0%	0%	11%	0%	0%	11%	0%
COc1ccc(-c2coc3ccc(-c4nnc(SCc5ccc(OC)c(C(F)(F)F)c5)o4)cc23)cc1	19%	14%	26%	24%	20%	0%	16%	19%	28%	21%	8%	24%	0%	3%	2%	2%	44%	10%	0%	4%
Cc1ccc(F)c(C(=O)Nc2cccc(-c3nn4ccccc4c3-c3ccnc(Nc4cccc(F)c4)n3)c2)c1F [GSK361061]	41%	53%	40%	0%	9%	10%	94.3%	88%	25%	96.4%	26%	0%	16%	21%	0%	0%	25%	0%	40%	0%
CN(C)Cc1ccc(-c2ccc3c(Nc4ccc(Oc5ccccn5)cc4)ccnc3c2)o1 [GW567148]	0%	13%	0%	0%	30%	0%	97.4%	45%	98.9%	0%	0%	0%	0%	0%	0%	23%	0%	0%	20%	5%
Cl.c1ccc(-c2ccc3c(Nc4ccc5[nH]ncc5c4)ccnc3c2)nc1 [GW440137]	0%	16%	13%	0%	0%	6%	46%	34%	35%	31%	10%	0%	4%	34%	0%	0%	5%	0%	15%	0%
COC(=O)Nc1nc2cc(Oc3ccc(NC(=O)Nc4cc(C(F)(F)F)ccc4F)cn3)ccc2[nH]1.Cl.Cl [GW681170]	82%	98.2%	63%	78%	12%	55%	86%	22%	2%	2%	8%	0%	0%	1%	0%	95.3%	0%	0%	23%	0%
CC(C)(C)c1ccc2nccc(Nc3cccc(O)c3)c2c1 [GW856795]	0%	56%	22%	17%	57%	37%	3%	88%	44%	37%	0%	0%	0%	0%	0%	0%	66%	0%	0%	0%
O=C(Nc1cccc(Oc2ccc3nc(NC(=O)C4CC4)cn3n2)c1)c1ccccc1C(F)(F)F	0%	29%	6%	19%	7%	10%	31%	25%	52%	20%	0%	0%	0%	0%	0%	20%	0%	9%	0%	22%
O=C(Nc1n[nH]c2cc(-c3ccoc3)ccc12)C1CC1 [SB-738481]	0%	31%	0%	0%	0%	5%	10%	0%	0%	0%	0%	0%	0%	0%	0%	84%	0%	7%	0%	5%
COC(=O)Nc1nc2ccc(Oc3ccc(NC(=O)Nc4cc(C(F)(F)F)ccc4F)cc3)cc2n1C.Cl [GW692089]	72%	91.5%	35%	43%	17%	48%	67%	28%	29%	4%	0%	0%	0%	0%	0%	72%	0%	0%	21%	3%
CNC(=O)c1ccccc1Nc1nc(Nc2ccc(N3CCOCC3)cc2)ncc1Cl.Cl [GSK1576028]	88%	40%	71%	23%	2%	46%	95.2%	79%	0%	93.4%	59%	68%	92%	64%	84%	99.5%	78%	100%	97.7%	62%
O=c1[nH]cc(-c2ccc(N3CCOCC3)cc2)c2sc(-c3cn[nH]c3)cc12 [GSK2276055]	9%	12%	6%	0%	0%	2%	31%	3%	0%	24%	0%	0%	0%	19%	0%	0%	11%	0%	0%	0%
Nc1n[nH]c2cnc(-c3ccccc3)cc12 [SB-642124]	65%	51%	19%	40%	16%	18%	0%	0%	0%	24%	0%	0%	0%	25%	0%	6%	13%	0%	0%	0%
C[C@@H]1CC[C@@H](C(=O)Nc2ccccc2)CN1c1cc(-c2ccc3c(N)n[nH]c3c2)nc(N)n1 [GSK2286062]	0%	4%	5%	0%	0%	10%	14%	44%	0%	0%	10%	0%	0%	28%	0%	0%	0%	0%	13%	12%
O=C(Nc1ccccc1F)NC1CCN(c2ccnc(Nc3ccc(F)cc3)n2)CC1 [GSK1379800]	0%	0%	17%	0%	11%	8%	18%	33%	3%	32%	3%	0%	20%	0%	0%	0%	0%	0%	15%	0%
COc1cccc(C(=O)Nc2cccc(Oc3ccc4nc(NC(=O)C5CC5)cn4n3)c2)c1	5%	98.4%	87%	94.5%	0%	85%	98.5%	4%	10%	6%	4%	6%	0%	0%	0%	14%	0%	1%	0%	0%
Cc1cccc(Nc2nc(N[C@H]3CCNC3)ncc2C(N)=O)c1.Cl [GSK2197149]	10%	15%	27%	0%	12%	0%	0%	13%	0%	23%	1%	0%	65%	25%	0%	12%	7%	0%	69%	0%
Cn1cc(-c2[nH]c3cc(NC(=O)[C@H](N)C4CCCCC4)cc4c3c2C=NNC4=O)cn1	4%	10%	15%	0%	1%	0%	92.4%	64%	77%	36%	33%	22%	0%	6%	27%	55%	21%	5%	13%	0%
